The panel holds about 79,000 compounds, 15% with a hit somewhere; the sample as a whole holds those more often. The source made the active and inactive calls. Rule as the data show it: active = growth inhibition above about 70%; inactive = the rest.
How the values were obtained:
[1] = NCI Yeast Anticancer Drug Screen. Data for the wt2 strain (AID 169); settings: S. cerevisiae wt2 strain growth inhibition, hits give high values
Method in brief: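 This strain belongs to a panel of yeast strains with defined genetic alterations in DNA damage repair or cell cycle control. Compounds are applied, and growth inhibition is measured against vehicle-treated cultures.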

[2] = NCI Yeast Anticancer Drug Screen. Data for the mlh1 strain (AID 171);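 also: 0% = growth of vehicle-treated control cultures of the same strain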; settings: S. cerevisiae mlh1 strain growth inhibition, hits give high values
Method in brief: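 Growth of the mutant yeast strain after compound exposure, expressed as inhibition relative to vehicle-only controls.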

[3] = NCI Yeast Anticancer Drug Screen. Data for the sgs1 strain (AID 173);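 also: 0% = growth of vehicle-only control cultures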; settings: S. cerevisiae sgs1 mutant, hits give high values
Method in brief: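 Growth of a yeast strain bearing a defined genetic alteration is measured after compound treatment. Inhibition is expressed relative to vehicle-only controls.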

[4] = NCI Yeast Anticancer Drug Screen. Data for the mlh1 rad18 strain (AID 175); settings: S. cerevisiae mlh1 rad18 strain growth inhibition, hits give high values
Method in brief: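 Read-out is yeast growth inhibition, calculated against vehicle-only controls. The compound was applied to a strain engineered with DNA damage repair alterations.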

[5] = NCI Yeast Anticancer Drug Screen. Data for the rad18 strain (AID 177); settings: S. cerevisiae rad18 mutant growth inhibition, hits give high values
Method in brief: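 Growth of the mutant yeast strain after compound exposure, normalised to vehicle-only cultures.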

[6] = NCI Yeast Anticancer Drug Screen. Data for the rad52 strain (AID 147);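 also: 0% = growth of vehicle-treated control cultures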; settings: S. cerevisiae rad52 mutant growth inhibition, hits give high values
Method in brief: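 Compounds are applied to a genetically defined yeast strain lacking normal DNA damage repair, and inhibition of growth is expressed relative to cultures given vehicle only.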

[7] = NCI Yeast Anticancer Drug Screen. Data for the wt1 strain (AID 149);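 also: 0% = growth of vehicle-treated wt1 cultures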; settings: S. cerevisiae wt1 strain (SPY 50644) growth inhibition, hits give high values
Method in brief: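 Each compound is tested on wt1 yeast and the loss of growth versus vehicle gives the inhibition value.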

[8] = NCI Yeast Anticancer Drug Screen. Data for the rad50EPP+ strain (AID 151);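 also: 0% = growth of vehicle-treated control cultures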; settings: S. cerevisiae rad50 mutant strain, hits give high values
Method in brief: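 Compounds were applied to the rad50EPP+ yeast strain, which bears a defined DNA repair alteration, and growth inhibition was determined relative to vehicle-treated cultures.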

[9] = NCI Yeast Anticancer Drug Screen. Data for the mgt1 strain (AID 153); settings: S. cerevisiae mgt1 mutant growth inhibition, hits give high values
Method in brief: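 Strain: mgt1 yeast, one of a set carrying defined DNA damage repair or cell cycle control alterations. Compound-treated growth compared with vehicle.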

[10] = NCI Yeast Anticancer Drug Screen. Data for the rad50 strain (AID 155);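 also: 0% = growth of vehicle-only cultures of the same strain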; settings: S. cerevisiae rad50 strain growth inhibition, hits give high values
Method in brief: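 Vehicle-treated cultures provide the reference for the growth inhibition reported for compound-exposed, repair-deficient yeast.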

[11] = NCI Yeast Anticancer Drug Screen. Data for the mec2-1 strain (AID 157); settings: S. cerevisiae mec2-1 strain, hits give high values
Method in brief: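 Strain: mec2-1 (DNA repair/cell cycle alteration). Compound exposure, then growth measured; inhibition expressed relative to vehicle.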

[12] = NCI Yeast Anticancer Drug Screen. Data for the rad14 strain (AID 159);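 also: 0% = growth of vehicle-treated control cultures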; settings: S. cerevisiae rad14 strain growth inhibition, hits give high values
Method in brief: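 Inhibition of growth is reported for a repair-deficient yeast mutant following compound treatment, calculated relative to cultures that received vehicle.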

[13] = NCI Yeast Anticancer Drug Screen. Data for the sgs1 mgt1 strain (AID 161);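 also: 0% = growth of cultures given vehicle only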; settings: S. cerevisiae sgs1 mgt1 strain, hits give high values
Method in brief: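 Mutant yeast exposed to compound; growth scored against vehicle-only wells.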

[14] = NCI Yeast Anticancer Drug Screen. Data for the CLN2oe strain (AID 163);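 also: 0% = growth of vehicle-only control cultures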; settings: S. cerevisiae CLN2oe strain, hits give high values
Method in brief: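 Growth of a genetically modified yeast strain is measured after compound exposure and compared with cultures given vehicle alone.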

[15] = NCI Yeast Anticancer Drug Screen. Data for the cln2 rad14 strain (AID 165);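 also: 0% = growth equal to vehicle treated cultures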; settings: S. cerevisiae cln2 rad14 strain, hits give high values
Method in brief: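 Compounds are applied to the cln2 rad14 yeast strain, and growth is then compared with that of vehicle-treated cultures to give inhibition.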

[16] = NCI Yeast Anticancer Drug Screen. Data for the bub3 strain (AID 167); settings: S. cerevisiae bub3 mutant strain, hits give high values
Method in brief: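 Mutant yeast screening strain plus compound; vehicle-treated cultures serve as the 0% inhibition reference.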

[17] = at 5.0 µM (retest, dose inferred, filed as 0.5)
[18] = at 50.0 µM (retest, dose inferred, filed as 5.0)

Measured: growth inhibition

CC1=CN2C(c3ccccc3)=NON(c3ccc(C)cn3)C2C=C1 (centres undefined)
inactive: [1]; at 1.2 µM -7% | [1]; at 3.7 µM -7% | [1]; at 11.0 µM -10% | [1]; at 33.0 µM -13% | [1]; at 100.0 µM -7% | [2]; at 1.2 µM 0% | [2]; at 3.7 µM -2% | [2]; at 11.0 µM -3% | [2]; at 33.0 µM -1% | [2]; at 100.0 µM -4% | [3]; at 1.2 µM -23% | [3]; at 3.7 µM -16% | [3]; at 11.0 µM -2% | [3]; at 33.0 µM -7% | [3]; at 100.0 µM 2% | [4]; [17] -15% | [4]; [18] 50% | [4]; at 50.0 µM 1.65% | [5]; at 1.2 µM 3% | [5]; at 3.7 µM 3% | [5]; at 11.0 µM -1% | [5]; at 33.0 µM 1% | [5]; at 100.0 µM -7%

CCC(=O)Nc1ccc(N=NN(C)C)cc1
inactive: [6]; at 1.2 µM -9% | [6]; at 3.7 µM -12% | [6]; at 11.0 µM -13% | [7]; at 1.2 µM -1% | [7]; at 3.7 µM 2% | [7]; at 11.0 µM 3% | [7]; at 33.0 µM 47% | [8]; at 1.2 µM -10% | [8]; at 3.7 µM -30% | [8]; at 11.0 µM -21% | [8]; at 33.0 µM 65% | [9]; at 1.2 µM -2% | [9]; at 3.7 µM -9% | [9]; at 11.0 µM -5% | [9]; at 33.0 µM -9% | [9]; at 100.0 µM 45% | [10]; at 1.2 µM -61% | [10]; at 3.7 µM -23% | [10]; [17] -146% | [10]; at 11.0 µM -20% | [10]; at 33.0 µM 24% | [10]; [18] 45% | [11]; at 1.2 µM -5% | [11]; at 3.7 µM -5% | [11]; [17] -49% | [11]; at 11.0 µM -5% | [11]; at 33.0 µM 17% | [12]; at 1.2 µM -3% | [12]; at 3.7 µM -7% | [12]; at 11.0 µM -1% | [12]; at 33.0 µM 23% | [13]; [17] -65% | [13]; [18] 37% | [13]; at 50.0 µM 69.9% | [14]; at 1.2 µM -11% | [14]; at 3.7 µM -9% | [14]; at 11.0 µM -11% | [14]; at 33.0 µM 21% | [15]; [17] -56% | [15]; [18] 55% | [15]; at 50.0 µM 48.2% | [16]; at 1.2 µM -9% | [16]; at 3.7 µM -8% | [16]; [17] -70% | [16]; at 11.0 µM -13% | [16]; at 33.0 µM -11% | [16]; [18] 34% | [16]; at 50.0 µM 0.3% | [1]; at 1.2 µM 0% | [1]; at 3.7 µM 2% | [1]; at 11.0 µM 6% | [2]; at 1.2 µM -13% | [2]; at 3.7 µM -10% | [2]; at 11.0 µM -10% | [2]; at 33.0 µM 19% | [3]; at 1.2 µM -13% | [3]; at 3.7 µM -8% | [3]; at 11.0 µM 2% | [3]; at 33.0 µM 46% | [4]; [17] -150% | [4]; [18] 9% | [4]; at 50.0 µM 50.2%
active: [6]; at 33.0 µM 87% | [6]; at 100.0 µM 99% | [7]; at 100.0 µM 99% | [8]; at 100.0 µM 99% | [10]; at 50.0 µM 90.7% | [10]; at 100.0 µM 98% | [11]; [18] 95% | [11]; at 50.0 µM 75.2% | [11]; at 100.0 µM 99% | [12]; at 100.0 µM 99% | [14]; at 100.0 µM 97% | [16]; at 100.0 µM 90% | [1]; at 33.0 µM 73% | [1]; at 100.0 µM 100% | [2]; at 100.0 µM 99% | [3]; at 100.0 µM 99%

Cc1cc(O)c(C(C)C)cc1SC#N
inactive: [6]; at 1.2 µM 2% | [6]; at 3.7 µM -12% | [6]; at 11.0 µM 62% | [6]; at 33.0 µM 34% | [7]; at 1.2 µM -15% | [7]; at 3.7 µM 1% | [7]; at 11.0 µM 43% | [7]; at 33.0 µM 36% | [8]; at 1.2 µM -12% | [8]; at 3.7 µM -5% | [8]; at 11.0 µM 1% | [8]; at 33.0 µM 10% | [9]; at 1.2 µM -3% | [9]; at 3.7 µM -13% | [9]; at 11.0 µM 54% | [9]; at 33.0 µM 40% | [10]; at 1.2 µM -24% | [10]; at 3.7 µM -15% | [10]; at 11.0 µM 67% | [10]; at 33.0 µM 19% | [11]; at 1.2 µM -26% | [11]; at 3.7 µM -25% | [11]; at 11.0 µM 68% | [11]; at 33.0 µM 24% | [12]; at 1.2 µM -4% | [12]; at 3.7 µM 0% | [12]; at 11.0 µM 55% | [12]; at 33.0 µM 46% | [13]; [17] -5% | [14]; at 1.2 µM 12% | [14]; at 3.7 µM -17% | [14]; at 11.0 µM 68% | [14]; at 33.0 µM 54% | [15]; [17] 65% | [16]; at 1.2 µM 3% | [16]; at 3.7 µM 50% | [16]; at 33.0 µM 34% | [1]; at 1.2 µM -11% | [1]; at 3.7 µM -24% | [1]; at 11.0 µM 52% | [1]; at 33.0 µM 36% | [2]; at 1.2 µM -19% | [2]; at 3.7 µM -5% | [2]; at 11.0 µM 58% | [2]; at 33.0 µM 33% | [3]; at 1.2 µM -30% | [3]; at 3.7 µM -24% | [3]; at 11.0 µM 65% | [3]; at 33.0 µM 28% | [5]; at 1.2 µM 12% | [5]; at 3.7 µM 2% | [5]; at 11.0 µM 59% | [5]; at 33.0 µM 40%
active: [6]; at 100.0 µM 98% | [7]; at 100.0 µM 99% | [8]; at 100.0 µM 89% | [9]; at 100.0 µM 99% | [10]; [17] 91% | [10]; [18] 98% | [10]; at 50.0 µM 89.1% | [10]; at 100.0 µM 98% | [11]; [17] 96% | [11]; [18] 99% | [11]; at 50.0 µM 91.1% | [11]; at 100.0 µM 98% | [12]; at 100.0 µM 99% | [13]; [18] 97% | [13]; at 50.0 µM 91.9% | [14]; at 100.0 µM 98% | [15]; [18] 98% | [15]; at 50.0 µM 90.3% | [16]; [17] 72% | [16]; at 11.0 µM 91% | [16]; [18] 98% | [16]; at 50.0 µM 90.5% | [16]; at 100.0 µM 98% | [1]; at 100.0 µM 98% | [2]; at 100.0 µM 98% | [3]; at 100.0 µM 98% | [4]; [17] 81% | [4]; [18] 99% | [4]; at 50.0 µM 89% | [5]; at 100.0 µM 98%

From PubChem BioAssay (NCI)
